# Data: PMC8384837, “Expanding the binding specificity for RNA recognition by a PUF domain”
# Columns and labels:
# Assay in all cases: yeast three-hybrid, YBZ-1, SC-Leu-His + 0.5 mM 3-AT, 4 days
# Details in all cases: tags: N-Gal4 AD-HA kept; label: inside an RPR1-promoter hybrid RNA with tandem MS2 sites; ssRNA
# PUM1 PUF domain R4-DYS = PUM1 PUF domain R4-DYS (Homo sapiens, UniProt Q14671 828-1176, N971D;H972Y;Q975S)
# Summary of the method: (§1)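 Pumilio-1 PUF domain libraries, randomized (NNK) at the three base-contacting residues of each repeat, were co-expressed with matching RNA elements from a centromeric plasmid in strain YBZ-1 (LexA–MS2 coat fusion, HIS3 reporter). Transformants were plated on SC-Leu (input) and SC-Leu-His + 0.5 mM 3-AT (selection) for four days, and repeat regions were PCR-amplified and Illumina-sequenced. The interaction score is the log2 change in variant frequency from input to selection, with pseudocount 1 where absent.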
# PUM1 PUF domain R3-LWL = PUM1 PUF domain R3-LWL (Homo sapiens, UniProt Q14671 828-1176, C935L;R936W;Q939L)
# Summary of the method: as §1
# PUM1 PUF domain R8-RYQ = PUM1 PUF domain R8-RYQ (Homo sapiens, UniProt Q14671 828-1176, N1122R)
# Summary of the method: as §1
# PUM1 PUF domain R8-AWQ = PUM1 PUF domain R8-AWQ (Homo sapiens, UniProt Q14671 828-1176, N1122A;Y1123W)
# Summary of the method: as §1
# PUM1 PUF domain R1-MPR = PUM1 PUF domain R1-MPR (Homo sapiens, UniProt Q14671 828-1176, S863M;R864P;Q867R)
# Summary of the method: as §1
# PUM1 PUF domain R1-KCQ = PUM1 PUF domain R1-KCQ (Homo sapiens, UniProt Q14671 828-1176, S863K;R864C)
# Summary of the method: as §1
# PUM1 PUF domain R1-KNI = PUM1 PUF domain R1-KNI (Homo sapiens, UniProt Q14671 828-1176, S863K;R864N;Q867I)
# Summary of the method: as §1
# PUM1 PUF domain R8-CYC = PUM1 PUF domain R8-CYC (Homo sapiens, UniProt Q14671 828-1176, N1122C;Q1126C)
# Summary of the method: as §1
# PUM1 PUF domain R6-IFN = biological target: T1, PUM1 PUF domain R6-IFN (Homo sapiens, UniProt Q14671 828-1176, N1043I;Y1044F;Q1047N)
# T1 sequence: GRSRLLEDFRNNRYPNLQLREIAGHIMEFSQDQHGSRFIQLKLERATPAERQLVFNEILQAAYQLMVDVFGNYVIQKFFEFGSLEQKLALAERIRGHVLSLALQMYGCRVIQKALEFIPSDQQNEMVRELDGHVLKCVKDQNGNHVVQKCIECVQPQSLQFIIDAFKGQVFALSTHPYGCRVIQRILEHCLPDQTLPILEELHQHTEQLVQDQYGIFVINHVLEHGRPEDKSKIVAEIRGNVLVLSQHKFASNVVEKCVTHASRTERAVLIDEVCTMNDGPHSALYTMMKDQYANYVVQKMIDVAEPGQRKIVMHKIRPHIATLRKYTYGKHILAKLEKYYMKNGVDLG
# Summary of the method: as §1
# PUM1 PUF domain R5-GSK = PUM1 PUF domain R5-GSK (Homo sapiens, UniProt Q14671 828-1176, C1007G;R1008S;Q1011K)
# Summary of the method: as §1
sequence,measurement,setting,value
GGCUAGAACUAGUGGAUCCCCCGGCGCCCGGCGGCUCGAGCCCGGGUAAGUGUAAAUAGUCUGCAUGCCGCCGGGCGCCAUGCCUGCAGGUCGACUCUAGAAAACAUG,binding signal,PUM1 PUF domain R4-DYS,4.45 log2 enrichment (interaction score)
same,binding signal,PUM1 PUF domain R3-LWL,2.69 log2 enrichment (interaction score)
same,binding signal,PUM1 PUF domain R8-RYQ,4.32 log2 enrichment (interaction score)
same,binding signal,PUM1 PUF domain R8-AWQ,3.01 log2 enrichment (interaction score)
GGCUAGAACUAGUGGAUCCCCCGGCGCCCGGCGGCUCGAGCCCGGGUAAGUGUAAAUUGUCUGCAUGCCGCCGGGCGCCAUGCCUGCAGGUCGACUCUAGAAAACAUG,binding signal,PUM1 PUF domain R1-MPR,3.08 log2 enrichment (interaction score)
same,binding signal,PUM1 PUF domain R1-KCQ,3.28 log2 enrichment (interaction score)
GGCUAGAACUAGUGGAUCCCCCGGCGCCCGGCGGCUCGAGCCCGGGUAAGUGUAUAUAGUCUGCAUGCCGCCGGGCGCCAUGCCUGCAGGUCGACUCUAGAAAACAUG,binding signal,PUM1 PUF domain R4-DYS,7.01 log2 enrichment (interaction score)
GGCUAGAACUAGUGGAUCCCCCGGCGCCCGGCGGCUCGAGCCCGGGUAAGUGUAAAUCGUCUGCAUGCCGCCGGGCGCCAUGCCUGCAGGUCGACUCUAGAAAACAUG,binding signal,PUM1 PUF domain R1-MPR,2.06 log2 enrichment (interaction score)
same,binding signal,PUM1 PUF domain R1-KNI,4.2 log2 enrichment (interaction score)
GGCUAGAACUAGUGGAUCCCCCGGCGCCCGGCGGCUCGAGCCCGGGUAAGCGUAAAUAGUCUGCAUGCCGCCGGGCGCCAUGCCUGCAGGUCGACUCUAGAAAACAUG,binding signal,PUM1 PUF domain R8-CYC,2.77 log2 enrichment (interaction score)
same,binding signal,PUM1 PUF domain R8-AWQ,2.11 log2 enrichment (interaction score)
GGCUAGAACUAGUGGAUCCCCCGGCGCCCGGCGGCUCGAGCCCGGGUAAGUGAAAAUAGUCUGCAUGCCGCCGGGCGCCAUGCCUGCAGGUCGACUCUAGAAAACAUG,binding signal,PUM1 PUF domain R6-IFN,5.05 log2 enrichment (interaction score)
GGCUAGAACUAGUGGAUCCCCCGGCGCCCGGCGGCUCGAGCCCGGGUAAGUGUUAAUAGUCUGCAUGCCGCCGGGCGCCAUGCCUGCAGGUCGACUCUAGAAAACAUG,binding signal,PUM1 PUF domain R5-GSK,2.59 log2 enrichment (interaction score)
GGCUAGAACUAGUGGAUCCCCCGGCGCCCGGCGGCUCGAGCCCGGGUAAGUGUACAUAGUCUGCAUGCCGCCGGGCGCCAUGCCUGCAGGUCGACUCUAGAAAACAUG,binding signal,PUM1 PUF domain R4-DYS,5.76 log2 enrichment (interaction score)
GGCUAGAACUAGUGGAUCCCCCGGCGCCCGGCGGCUCGAGCCCGGGUAAGGGUAAAUAGUCUGCAUGCCGCCGGGCGCCAUGCCUGCAGGUCGACUCUAGAAAACAUG,binding signal,PUM1 PUF domain R8-RYQ,2.37 log2 enrichment (interaction score)
GGCUAGAACUAGUGGAUCCCCCGGCGCCCGGCGGCUCGAGCCCGGGUAAGUGUAAUUAGUCUGCAUGCCGCCGGGCGCCAUGCCUGCAGGUCGACUCUAGAAAACAUG,binding signal,PUM1 PUF domain R3-LWL,4.13 log2 enrichment (interaction score)
GGCUAGAACUAGUGGAUCCCCCGGCGCCCGGCGGCUCGAGCCCGGGUAAGUGUAAGUAGUCUGCAUGCCGCCGGGCGCCAUGCCUGCAGGUCGACUCUAGAAAACAUG,binding signal,PUM1 PUF domain R3-LWL,4.64 log2 enrichment (interaction score)
